# Source: PubChem BioAssay
# The list is not random: actives were taken first. Their share in the collection is about 7.9%.
# Cav32 inh: Cav3.2 calcium influx blockers – cell-based, Fluo-4 calcium fluorescence, FDSS, MLSMR library, primary screen; Cav3.2-expressing cells; stronger effect = lower value; 100,000 compounds, 4% hits; AID 449739, 2010; B-score at 10 µM;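 active = single-dose well whose peak fluorescence ratio is a statistical outlier from its plate by either plate-standardised score or position-corrected B-score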
# HER2 expr 66K: inhibitors of Her2 protein expression, primary screen, SKBR-3 cells, AlphaScreen, 66K library; Receptor tyrosine-protein kinase erbB-2 (Homo sapiens), P04626; SKBR-3 HER2 protein level, 18-24 h; stronger effect = lower value; HER2 level % of control, % at 10 µM; 65,000 compounds, 0.69% hits; AID 645, 2007;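 active = HER2 level under 5% of the carrier-only control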;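 also: 100% = DMSO carrier and 0% = 500 nM PU-H71 HSP90 inhibitor; lower value means stronger loss of Her2 protein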
# M1 antag: antagonists of rat M1 muscarinic receptor; 64,000 compounds, 3.4% hits; B-score at 10 µM; CHO-M1 cells, Fluo-4 calcium, ACh EC80 antagonist mode; stronger effect = lower value; Muscarinic acetylcholine receptor M1 (Rattus norvegicus), P08482; AID 628, 2007;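 active = calcium fluorescence response, raw or row-and-column corrected B-score, differing from the plate sample mean either way at a set confidence level, mostly lower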
# M1 agonist: M1 muscarinic receptor agonists, primary screen, CHO-M1 cells, Fluo-4 calcium, agonist mode | Muscarinic acetylcholine receptor M1 | Fluo-4 calcium fluorescence; stronger effect = higher value | B-score at 10 µM | 64,000 compounds, 3% hits;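 active = fluorescence rise, raw or as B-score row- and column-corrected plate score, outside the 99.7% band of its plate's samples, either direction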
# PLAP activator: PLAP enzyme activators, biochemical, luminescence, HTS | activation fold at 20 µM | Alkaline phosphatase, placental type (Homo sapiens), P05187 | purified PLAP enzyme, luminescent substrate read-out; stronger effect = higher value | 96,000 compounds, 1.2% hits; in the data active = activation fold above about 2
# * = called active by the depositor; nt = not tested or not shown.
SMILES,Cav32 inh,HER2 expr 66K,M1 antag,M1 agonist,PLAP activator
COCCN(C(=O)Cc1cccs1)C(C(=O)NCc1ccc(OC)cc1)c1ccc(C(C)C)cc1 (stereo not given),-3,nt,nt,nt,2.6*
Cc1noc(C)c1CSc1nc2ccccc2c(=O)n1-c1ccccc1,-2,70,-0.27,-0.78,1.3
Cc1ccc(S(=O)(=O)N2Cc3ccccc3CC2C(=O)Nc2ccc3c(c2)OCO3)cc1 (stereo not given),-4.5*,nt,nt,nt,1.6
CCOc1ccc(NC(=O)CN(c2cccc(C(F)(F)F)c2)S(C)(=O)=O)cc1,-3.8*,nt,nt,nt,0.9
CCOC(=O)c1cnc(SCc2ccc(C(C)(C)C)cc2)nc1N,-7.2*,nt,nt,nt,0.8
CCOc1cc(C2c3c(n[nH]c3C)C(=O)N2c2ccc(Br)cc2)ccc1O (stereo not given),-1.6,91,0.72,0.35,2.3*
COc1ccc(N2CCN(C(=O)C3CCCN(S(=O)(=O)c4cccc5cccnc45)C3)CC2)cc1 (stereo not given),0.25,82,-0.49,2.3,1.5
C=C1CCN([C@@H](Cc2ccccc2)C(=O)NCCC(C)C)S(=O)(=O)c2ccccc21,-1.5,nt,nt,nt,nt
CNC(=O)C1CC(=O)N(Cc2ccc3c(c2)OCO3)C(=Nc2ccc(OC)cc2)S1 (stereo not given),-0.28,102,0.5,-0.77,1.1
CC(C)(C)c1nc(N2CCN(C(=O)c3ccco3)CC2)c2nnn(Cc3ccccc3)c2n1,-7.2*,nt,nt,nt,1
Cc1ccnc(SCC(=O)Nc2c(C)n(C)n(-c3ccccc3)c2=O)n1,0.68,nt,nt,nt,0.9
CC(C)C(C(=O)NCc1ccco1)N(C(=O)CNS(=O)(=O)c1ccc(Cl)cc1)C1CCCC1 (stereo not given),-7.3*,78,-0.23,0.2,1.6
COc1ccc(S(=O)(=O)N2Cc3ccccc3CC2C(=O)Nc2ccc3c(c2)OCO3)cc1 (stereo not given),-4.4,nt,nt,nt,1.2
CCOC(=O)C1=C(CSc2nc(C)cc(C)c2C#N)OC(N)=C(C#N)C1c1ccccc1 (stereo not given),-5.5*,nt,nt,nt,1.1
Cc1cccc(NC(=O)c2ccc(S(=O)(=O)N3CCCCC3)cc2)n1,-0.011,57,-2.4,-2.6*,nt
CCn1c(SCC(=O)Nc2ccc(OCc3ccccc3)cc2)nnc1-c1ccco1,-1.1,94,-0.11,0.044,0.9
CCc1nnc(NC(=O)CSc2nnc(Cc3ccccc3)o2)s1,3.8*,106,-0.1,1.7,0.9
O=C(NCc1ccc(F)cc1)c1cc2c(s1)CCCC2,-6.3*,nt,nt,nt,0.5
CC(C)CN(CC(C)C)C(=O)Cc1coc2ccc3ccccc3c12,-4.9*,nt,nt,nt,1.1
Cc1c(NCc2cc(Cl)cc(Cl)c2O)c(=O)n(-c2ccccc2)n1C,-2.1,nt,nt,nt,1.8
COCCCNC(=S)NC1CC2CCCC(C1)N2Cc1cccs1 (stereo not given),1.3,nt,nt,nt,1.2
C=CCn1c(CSc2nc3ccccc3s2)nnc1SCC(=O)NCc1ccccc1,-4.3*,nt,nt,nt,1.5
Cc1nnc(SCC(=O)c2c(N)n(C)c(=O)n(C)c2=O)n1Cc1ccccc1,0.48,-33*,0.67,0.25,1
Cc1ccc(C)c(NC(=O)CSc2nnc(-c3ccccc3)n2N)c1,0.04,90,-0.12,0.39,0.9
CCn1nc(C)c(C(=O)Nc2cc(Oc3ccc(Cl)cc3)cc([N+](=O)[O-])c2)c1C,-1.4,nt,nt,nt,1.6
SMILES,Cav32 inh,HER2 expr 66K,M1 antag,M1 agonist,PLAP activator
C=CCc1cc(OC)ccc1OCC(O)CN1CCN(c2ccc(OC)cc2)CC1 (stereo not given),-1.4,68,-0.63,-1.2,1.6
O=C(NCC1(c2ccccc2)CCCC1)C1(c2ccccc2)CCCC1,-6.6*,nt,nt,nt,nt
Cn1c(CNc2nc(-c3ccccc3)cs2)nnc1SCC(=O)N1CCc2ccccc21,-4.6*,54,-0.21,-0.24,1.2
COc1ccc(C2C(Oc3ccccc3C)C(=O)N2Cc2ccc(F)cc2)cc1OC (stereo not given),-4.7*,nt,nt,nt,1.3
COc1ccc(-c2nnc3n2N=C(c2ccccc2)CS3)cc1OC,nt,16,0.58,-0.48,0.9
CN1CCN(/C=N/c2c(C#N)cnn2Cc2ccccc2)CC1,-0.064,113,-0.54,-0.19,1
Cc1nc2nc(-c3ccccc3)[nH]n2c(=O)c1Cc1ccccc1,0.3,90,-0.26,1.1,0.7
COc1nc(N)c(S(=O)(=O)c2ccccc2C)cc1C#N,-3.9*,nt,nt,nt,0.7
COc1ccc(-c2noc(CN(C(=O)c3cccs3)C(C)C)n2)cc1,-0.96,nt,nt,nt,1
COC(=O)C(NC(=O)c1ccccc1)(Nc1nc(C)cs1)C(F)(F)F (stereo not given),0.82,128,-0.055,-0.34,0.9
COc1ccc(/C=N/NC(=O)c2ccc3ccccc3c2)cc1OS(=O)(=O)c1ccc(NC(C)=O)cc1,-2.1,nt,nt,nt,1.1
COc1ccc(-c2nc(CS(=O)(=O)CC(=O)Nc3ccc(Cl)cc3)c(C)o2)cc1,-5.3*,72,-0.0014,-0.011,1
COc1ccc(S(=O)(=O)N(CC(=O)NC2CC2)c2ccc(C)cc2)cc1OC,-0.35,93,-0.39,0.43,0.9
C=CCOC(=O)C1=C(C)Nc2nnnn2C1c1cccs1 (stereo not given),-0.023,nt,nt,nt,1
CC(=O)Oc1cc2oc(=O)c3c(c2cc1Cl)CCC3,0.72,97,-0.57,-1.4,1.1
CC(=O)Nc1cccc(NC(=O)c2c(-c3c(Cl)cccc3Cl)noc2C)c1,0.17,82,0.19,0.012,1.5
CCSc1nc2cc(C(=O)OC)ccc2c(=O)n1CC,0.2,149,0.028,0.43,nt
CCOC(=O)C1CCCN(C(=O)C(C)Oc2ccc(Cl)cc2Cl)C1 (stereo not given),-0.98,141,0.14,4.5*,1.1
Cc1nc2ncnn2c(N2CCCC(C(=O)Nc3ccc4c(c3)CCC4)C2)c1C (stereo not given),1,97,-0.59,-1.1,2.1*
CCCC1=Nc2cc(C(=O)NCCCOC(C)C)ccc2Sc2ccccc21,-4.1,nt,nt,nt,1.1
CN(C)/C=N/c1cnc(C(=O)c2ccc(Cl)cc2)n1C,0.71,80,-0.072,0.28,1.1
COc1ccc(C(=O)Oc2c(CN3CCOCC3)cc(Cl)c3cccnc23)cc1,-3.3,75,-0.28,-0.37,2*
Nc1ncnc2nc(SCC(=O)N3CCN(c4ccccc4)CC3)[nH]c12,0.074,113,-0.85,0.13,1.9
Cn1c(SCC(=O)NCc2ccco2)nnc1-c1cccs1,-0.32,131,2.3*,0.024,1
Cc1ccc(O)c(C(=O)c2cnn(C(=O)Cc3csc(C)n3)c2)c1,-1.3,nt,0.17,0.58,1.8
CCCNS(=O)(=O)c1ccc(CCC(=O)N2CCN(CC)CC2)cc1,1.1,nt,nt,nt,1.7
O=C(CN(c1ccc(Cl)c(Cl)c1)S(=O)(=O)c1ccccc1)N1CCc2ccccc2C1,-5.4*,nt,nt,nt,1.2
Cc1ccn2cc(CNS(=O)(=O)c3ccc(Cl)s3)nc2c1,0.73,84,-0.3,-0.68,2.1*
CCc1ccccc1NC(=O)/C(=C/c1ccco1)c1ccccc1,-5.5*,nt,nt,nt,0.7
